# The list is not random: actives were taken first. Their share in the collection is about 0.42%.
# PGK inhibitor – inhibitors of T. brucei phosphoglycerate kinase | PGK/GAPDH coupled, Kinase-Glo luminescence, 60 min | Potency, µM (series often up to 57.5 µM), hits mostly inhibitors | 0.043% of 380,000 active | AID 602233; note: nearly all actives have a fitted effect of over 60% in size
#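 Recombinant glycosomal PGK reaction used 1,3-bisphosphoglycerate generated in-well by GAPDH (100nM final) in 100mM TEA pH 7.6, 5mM MgCl2, 0.01% Tween-20. After 60 minutes at room temperature, ATP was read by Kinase-Glo Plus luminescence end-point.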
# B2AR arrestin – agonists driving beta-arrestin recruitment to human beta2-adrenergic receptor; P07550; beta-arrestin recruitment to beta2AR, cell-based reporter; Potency, µM (highest dose often 46.1 µM), usual class: activators; 0.02% of 330,000 active; AID 492947; note: nearly all actives have a fitted effect of over 65% in size
# Chronic BCR inh – inhibitors of chronic active B-cell receptor signaling; ABC-DLBCL IkBa-CBG/CBR reporter, luminescence ratio, 4 h; Potency, µM (series often up to 46.1 µM), actives largely listed as inhibitors; 0.05% of 340,000 active; AID 493014; active = well fitted inhibition curve with a large enough effect in the signal ratio, with a control signal flat, not every such curve was filed as active; inconclusive = small, poorly fitted or top-dose-only effect, or effect the other way, or a change in a side signal; the % refers to the signal ratio
#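 Concentration-response series (up to 46 uM) were applied to TMD8 dual-reporter cells for 4 h at 37C with doxycycline. Green/red ratio, after filter-overlap correction, defined %Activity; red signal alone was normalised to basal cells and zero luminescence.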
# Pin1 inh – inhibitors of human Pin1. Pin1 FP peptide displacement, HiFluor488, 10 min. AID 504891. 0.009% of 390,000 active. Potency, µM (series often up to 115 µM), actives largely listed as inhibitors. Q13526; active = well fitted inhibition curve with a large enough effect in the polarisation, with a control signal flat, not every such curve was filed as active; inconclusive = small, poorly fitted or top-dose-only effect, or effect the other way, or a change in a side signal; inactive = no such curve, though single readings can be large or run the other way; the % refers to the polarisation
# Target sequence (Q13526 whole entry, looked up): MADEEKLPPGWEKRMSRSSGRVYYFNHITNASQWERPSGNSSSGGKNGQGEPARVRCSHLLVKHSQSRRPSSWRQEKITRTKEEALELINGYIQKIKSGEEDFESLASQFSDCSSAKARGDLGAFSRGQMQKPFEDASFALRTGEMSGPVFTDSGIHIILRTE
# GLS inhibitor – blocks human kidney-isoform glutaminase activity; GLS enzymatic activity, qHTS titration; O94925; Potency, µM (top dose mostly 45.5 µM), usual class: inhibitors; 0.21% of 410,000 active
#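 Assay buffer: 45 mM KH2PO4 pH 8.2, 0.02% Tween-20. hKGA acts on L-glutamine (1 mM solution added); product glutamate is reported by an oxidase/peroxidase Amplex Red coupling, with fluorescence taken at baseline and 30 min.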
# Tb PFK inh-1 – blocks T. brucei phosphofructokinase | 0.17% of 330,000 active | O15648 | Potency, µM (series often up to 57.5 µM), most hits filed as inhibitors | T. brucei PFK, ADP-Glo luminescence; note: nearly all actives have a fitted effect of over 60% in size
# Target sequence (O15648 whole entry, looked up): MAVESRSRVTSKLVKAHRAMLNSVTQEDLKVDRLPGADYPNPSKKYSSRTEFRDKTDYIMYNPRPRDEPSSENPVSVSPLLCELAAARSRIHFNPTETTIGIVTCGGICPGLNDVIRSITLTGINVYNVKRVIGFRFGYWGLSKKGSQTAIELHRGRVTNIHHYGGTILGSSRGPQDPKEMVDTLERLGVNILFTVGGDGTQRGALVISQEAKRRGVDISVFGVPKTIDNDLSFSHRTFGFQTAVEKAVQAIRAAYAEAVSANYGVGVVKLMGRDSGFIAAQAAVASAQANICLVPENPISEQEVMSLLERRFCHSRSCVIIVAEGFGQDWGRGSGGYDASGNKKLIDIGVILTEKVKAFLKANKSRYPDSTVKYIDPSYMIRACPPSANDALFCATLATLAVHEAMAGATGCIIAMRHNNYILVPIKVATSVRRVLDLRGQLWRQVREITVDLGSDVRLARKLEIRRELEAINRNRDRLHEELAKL
#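 Compounds were pin-transferred as a titration series up to 57 uM into substrate buffer (0.5 mM F6P, 0.1 mM ATP, pH 8.0), then 1.25 nM PFK was added and reactions ran 45 min before ADP-Glo detection.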
# TbPFK ATP – inhibits T. brucei PFK measured by ATP depletion; Tb PFK enzyme, ATP depletion, Kinase-Glo Plus luminescence; Potency, µM (top dose mostly 57.5 µM); AID 504636; shares compounds with Tb PFK inh-1; 47% of 1,100 active; calls by dose curve; note: nearly all actives have a fitted effect of over 60% in size
# Tb PFK inh-2 – T. brucei PFK enzyme inhibition, hit validation; shares compounds with Tb PFK inh-1; purified T. brucei PFK, ADP-Glo luminescence, 45 min; Potency, µM (series often up to 57.5 µM), actives largely listed as inhibitors; 41% of 1,100 active; note: nearly all actives have a fitted effect of over 60% in size
# A number is an active result; i = inactive; ? = inconclusive; nt = no result shown; [ ] = another dose, or the depositor's remark. Unless noted, calls come from the whole dose curve; as a rule, active = well fitted curve in the direction sought with a large enough effect; inconclusive = small, poorly fitted or top-dose-only effect, or another doubt; inactive = no such curve, though single readings can be large; an effect the other way counts as inactive or inconclusive.
SMILES,PGK inhibitor,B2AR arrestin,Chronic BCR inh,Pin1 inh,GLS inhibitor,Tb PFK inh-1,TbPFK ATP,Tb PFK inh-2
CN1C(=O)C(=Cc2coc3ccccc3c2=O)C(=O)N(C)C1=O,i,i,i,i,i,i,nt,nt
COc1ccc(CCC(=O)N(C)CC(=O)Nc2ccc(Cl)c(C(F)(F)F)c2)cc1,i,i,?,i,i,i,nt,nt
O=C(/C=C/c1ccco1)OCC(=O)N1CCCCC1,i,i,i,i,i,?,6µM,?
Cc1cccc(C)c1OCC(=O)NNC(=O)CCCn1c(=O)oc2ccccc21,i,i,?,i,i,i,nt,nt
Cc1cc(CSc2ccccc2)ccc1NC(=O)COc1ccccc1,i,i,?,i,i,?,?,?
CC(C)CCC(=O)OC1CCC2C3CCC4=CC(=O)CC[C@]4(C)C3CC[C@]12C (some centres not stated),nt,nt,nt,nt,i,nt,nt,nt
O=C1NC(=Nc2ccccc2)S/C1=C\C=C\c1ccco1,i,i,i,i,i,7.6µM,?,?
CN(c1ccccc1)c1ccc(/C=C/[N+](=O)[O-])cc1,i,i,?,i,i,?,17µM,24µM
N#Cc1c(N)nc2c(c1N)CC(CCl)O2 (configuration not stated),i,i,i,i,i,?,i,i
COc1ccc(-c2cc(C(=O)NCc3cccnc3)no2)cc1OC,i,i,?,i,i,i,nt,nt
Cc1cc(/C=C2\C(=O)NC(=O)N(c3cccc(F)c3)C2=O)c(C)n1-c1ccc(C(=O)O)c(Cl)c1,?,i,?,i,?,i,nt,nt
CSCCC(NS(=O)(=O)c1ccc2c(c1)oc(=O)n2C)C(=O)NCc1ccc(Cl)cc1 (configuration not stated),i,nt,?,i,i,nt,nt,nt
Fc1cccc(NC(=S)Nc2ccc(Br)cc2)c1,i,i,?,i,i,i,nt,nt
CN(C(=O)CSc1nc2ccc(NC(=O)COc3ccc(Cl)cc3)cc2s1)c1ccccc1,i,nt,nt,i,i,nt,nt,nt
CN(C)CCc1c[nH]c2cccc(OP(=O)(O)O)c12,nt,nt,nt,nt,i,nt,nt,nt
O=c1c2ccccc2sn1-c1cc(S(=O)(=O)N2CCOCC2)ccc1N1CCOCC1,i,i,i,i,?,13.5µM,?,21.3µM
Cc1nnc(NC(=O)c2cc(-c3ccco3)nc3ccccc23)s1,nt,i,?,nt,nt,?,9.53µM,?
CCOC(=O)c1cnc2c(ccc3ccccc32)c1Nc1ccc(C(C)=O)cc1,i,nt,nt,i,i,nt,nt,nt
CC(C)N(CC[C@@](C(N)=O)(c1ccccc1)c1ccccn1)C(C)C,nt,nt,nt,nt,i,nt,nt,nt
CCC(=O)OCCNc1cc(Sc2nc3ccccc3[nH]2)c2nonc2c1[N+](=O)[O-],i,i,?,i,?,?,6.01µM,9.53µM
Cc1nc2ccc(NC3=NCCCCC3)cc2s1,i,i,i,i,i,11µM,8.5µM,6.7µM
O=C(CSc1nc2ccccc2s1)Nc1ccc(Cl)c(C(=O)O)c1,i,i,?,i,i,?,i,i
CC(=O)OC1CC(OC2C(O)CC(OC3C(O)CC(O[C@H]4CC[C@]5(C)C6CC[C@]7(C)[C@@H](C8=CC(=O)OC8)[C@@H](O)C[C@]7(O)[C@@H]6CC[C@@H]5C4)OC3C)OC2C)OC(C)C1OC1OC(CO)C(O)C(O)C1O (some centres not stated),nt,nt,nt,nt,i,nt,nt,nt
O=C(CCC(=O)N1CCN(c2cccc(Cl)c2)CC1)N1CCN(c2ccccc2)CC1,i,i,i,i,i,?,?,?
CC(=O)c1ccc(NC(=O)N2CCN(c3cccc(Cl)c3)CC2)cc1,i,i,?,i,i,21.3µM,21.3µM,?
SMILES,PGK inhibitor,B2AR arrestin,Chronic BCR inh,Pin1 inh,GLS inhibitor,Tb PFK inh-1,TbPFK ATP,Tb PFK inh-2
CCCCCCn1c(=O)c(C(=O)Nc2nnc(C)s2)c(O)c2ccccc21,nt,i,i,nt,nt,i,nt,nt
Cc1ccc(OCC(=O)N2CCN(C)CC2)c(Br)c1,i,i,i,i,i,i,nt,nt
Cc1ccc(C(=O)NNC(=O)CNc2cccc(Cl)c2)cc1,i,i,i,i,i,19µM,12µM,24µM
CCON=O,nt,nt,nt,nt,i,nt,nt,nt
COc1ccc([N+](=O)[O-])cc1NC(=O)Nc1ccc(OC)c(OC)c1,i,i,?,i,i,i,nt,nt
O=C(CSc1ccc(F)cc1)Nc1ccc2c(c1)C(=O)NC2=O,i,i,i,i,i,?,?,?
Fc1cccc(-c2csc(-c3ccno3)n2)c1,i,i,i,i,i,?,?,?
Oc1cc2c(cc1O)[C@H]1c3ccc(O)c(O)c3OC[C@@]1(O)C2,?,i,?,i,?,?,?,?
COC(=O)c1c(NC(=O)Cc2cccs2)sc2c1CCCC2,i,i,i,?,i,?,?,?
COc1ccc(NC(=O)CN(C)C(=O)c2cc3c(s2)CCC3)cc1,?,i,?,nt,i,?,?,?
COc1ccccc1C(=O)NCC(=O)OCC(=O)Nc1ccc2[nH]c(=O)[nH]c2c1,i,i,i,i,i,27µM,?,?
Cc1c(C(=O)NCCSCc2ccc(Cl)cc2Cl)cccc1[N+](=O)[O-],i,i,?,i,i,i[0.46 µM],nt,nt
COCC(=O)O[C@]1(CCN(C)CCCc2nc3ccccc3[nH]2)CCc2cc(F)ccc2[C@@H]1C(C)C,i,i,?,i,i,i,nt,nt
C#CCN1CC(=O)N(COC(=O)[C@@H]2[C@@H](C=C(C)C)C2(C)C)C1=O,nt,nt,nt,nt,i,nt,nt,nt
O=[N+]([O-])c1ccc(Cl)c([N+](=O)[O-])c1,i,i,?,i,i,i,nt,nt
CCOC(=O)N1CCN(c2ccc(Cl)c(Cl)c2)CC1,i,i,i,i,i,?,nt,nt
O=C(Nc1ccc(Cl)cc1Cl)c1cc(S(=O)(=O)NCc2ccc3c(c2)OCO3)ccc1F,i,nt,?,i,i,nt,nt,nt
Cc1ccc(NC(=O)COc2ccc(Cl)cc2Cl)cc1S(=O)(=O)N1CCOCC1,i,i,i,i,i,?,?,?
CC(C)CN1C(=S)SC(C)(C)C1n1oc(=O)n(-c2ccc(Cl)cc2)c1=O (configuration not stated),nt,?,?,i,i,26.9µM,i,i
N#CC1=C(N)C(C#N)(C#N)C(c2ccc[nH]2)C2CCCC=C12 (configuration not stated),nt,i,i,?,i,?,i,i
O=C(CN1CC(c2ccccc2)CC1=O)Nc1ccc(F)cc1 (configuration not stated),i,i,i,i,i,i,nt,nt
COc1ccc(C(O)P(=O)(OCC(C)C)c2ccc(N(C)C)cc2)c(OC)c1 (configuration not stated),i,i,?,i,i,i,nt,nt
CCNC(C)Cc1ccc2c(c1)OCO2 (configuration not stated),nt,nt,nt,nt,i,nt,nt,nt
CCOC(=O)c1c(-c2ccc(OC)cc2)csc1/N=C/C1=C(O)CCCC1=O,i,i,?,?,i,?,i,i
